# Only a selection was taken, and the strongest signals are over-represented in it overall.
# B1: HMGB1 (Rattus norvegicus), P63159 (protein)
# chain: MGKGDPKKPRGKMSSYAFFVQTCREEHKKKHPDASVNFSEFSKKCSERWKTMSAKEKGKFEDMAKADKARYEREMKTYIPPKGETKKKFKDPNAPKRPPSAFFLFCSEYRPKIKGEHPGLSIGDVAKKLGEMWNNTAADDKQPYEKKAAKLKEKYEKDIAAYRAKGKPDAAKKGVVKAEKSKKKKEEEDDEEDEEDEEEEEEEEDEDEEEDDDDE
# Columns and labels:
# Test in all cases: glycan array binding signal (z-score within array); higher = stronger binding
# Conditions in all cases: glycan notation: IUPAC condensed, linker removed
# [1] = target: Fuc(a1-2)[Gal(a1-3)]Gal(b1-4)Glc
# Outline: (§1)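 Columns mapping to the same glycan were averaged after glycan names were converted to IUPAC-condensed notation. The data come from 3228 arrays in the Consortium for Functional Glycomics database, limited to those with an available protein sequence. Binding is reported as a within-array Z-score averaged across arrays of one protein sequence and across linkers.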
# [2] = target: Fuc(a1-2)[GalNAc(a1-3)]Gal(b1-4)[Fuc(a1-3)]GlcNAc
# Outline: as §1
# Fuc(a1-3)GlcNAc = target: Fuc(a1-3)GlcNAc
# Outline: as §1
# [3] = target: Gal(b1-3)GalNAc(b1-3)Gal(a1-4)Gal(b1-4)Glc
# Outline: as §1
# [4] = target: Gal(b1-3)[GlcNAc(b1-6)]GalNAc
# Outline: as §1
# [5] = target: Gal(b1-3)[Neu5Ac(a2-6)]GalNAc
# Outline: as §1
# [6] = target: Gal(b1-4)GalNAc(b1-3)[Fuc(a1-2)]Gal(b1-4)GlcNAc
# Outline: as §1
# [7] = target: GalNAc(b1-3)Gal(a1-4)Gal(b1-4)GlcNAc
# Outline: as §1
# [8] = target: GlcNAc(b1-6)Gal(b1-4)GlcNAc
# Outline: as §1
# [9] = target: Man(a1-2)Man(a1-2)Man(a1-3)Man
# Outline: as §1
# [10] = target: Neu5Ac(a2-3)Gal(b1-3)GalNAc(b1-3)Gal(a1-4)Gal(b1-4)Glc
# Outline: as §1
# [11] = target: Neu5Ac(a2-3)Gal(b1-3)[Fuc(a1-4)]GlcNAc
# Outline: as §1
# [12] = target: Neu5Ac(a2-3)Gal(b1-4)GlcNAc(b1-3)Gal(b1-4)GlcNAc(b1-3)Gal(b1-4)GlcNAc
# Outline: as §1
# [13] = target: Neu5Ac(a2-3)Gal(b1-4)GlcNAc(b1-3)Gal(b1-4)[Fuc(a1-3)]GlcNAc
# Outline: as §1
# [14] = target: Neu5Ac(a2-3)[Neu5Ac(a2-6)]GalNAc
# Outline: as §1
# [15] = target: Neu5Ac(a2-6)GalNAc(b1-4)GlcNAc
# Outline: as §1
# [16] = target: Neu5Gc(a2-3)Gal(b1-3)[Fuc(a1-4)]GlcNAc
# Outline: as §1
# [17] = target: Neu5Gc(a2-3)Gal(b1-4)GlcNAc
# Outline: as §1
binder,measurement,setting,value
B1,glycan array binding signal (z-score),[1],0.151
same,glycan array binding signal (z-score),[2],-0.019
same,glycan array binding signal (z-score),Fuc(a1-3)GlcNAc,9.99
same,glycan array binding signal (z-score),[3],-0.447
same,glycan array binding signal (z-score),[4],-0.335
same,glycan array binding signal (z-score),[5],-0.379
same,glycan array binding signal (z-score),[6],-0.322
same,glycan array binding signal (z-score),[7],2.44
same,glycan array binding signal (z-score),[8],2.57
same,glycan array binding signal (z-score),[9],-0.58
same,glycan array binding signal (z-score),[10],-0.21
same,glycan array binding signal (z-score),[11],-0.164
same,glycan array binding signal (z-score),[12],-0.169
same,glycan array binding signal (z-score),[13],2.06
same,glycan array binding signal (z-score),[14],-0.263
same,glycan array binding signal (z-score),[15],2.1
same,glycan array binding signal (z-score),[16],2.69
same,glycan array binding signal (z-score),[17],0.031

# From the supplement of paper PMC8728848
